LANA DNA inh: inhibitors of KSHV LANA C-terminal domain DNA binding; MBP-C-LANA/FAM-LBS DNA binding, fluorescence polarization; AID 504423; hit rate 0.078% among 340,000; inhibition, % at 9 µM;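 active = highest replicate inhibition at or above 60% at 9 µM, even if other replicates fall short; inactive = all replicates below 60% inhibition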;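 note: 0% = neutral control wells and 100% = 4 µM acridine orange control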
ZTA counter: blocks Epstein-Barr virus ZTA, an EBNA-1 counter-screen; ZTA-DNA binding, fluorescence polarization; inhibition, % at 11 µM; hit rate 0.15% among 320,000; AID 2234; in the data active = inhibition above about 33%
EBNA-1 inhibitor: blocks EBNA-1 binding to DNA. EBNA-1 DNA binding, fluorescence polarization. inhibition, % at 14.8 µM. hit rate 0.34% among 300,000. AID 1950; in the data active = inhibition above about 28%
Keap1 Nrf2 FP: disrupts human Keap1 binding to Nrf2 peptide; Keap1 Kelch-Nrf2 peptide fluorescence polarization, 1536-well; inhibition, % at 9.4 µM; hit rate 0.15% among 340,000; in the data active = inhibition above about 12%;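 note: human Keap1 Kelch domain with fluorescein labeled Nrf2 9mer peptide probe; 0% = neutral control wells and 100% = peptide positive control; higher means more block of Keap1 binding to Nrf2 peptide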
E coli Lon inh: inhibitors of E. coli Lon protease. P0A9M0. purified E. coli Lon protease, fluorescence polarization. inhibition, % at 7.94 µM. hit rate 0.42% among 360,000. AID 602123; in the data active = inhibition above about 13%, passing the limit was not always enough;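 note: 0% = enzyme with probe and DMSO and 100% = no enzyme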
E coli Lon conf: E. coli Lon inhibition confirmation | shares compounds with E coli Lon inh | purified E. coli Lon, fluorescence polarization | inhibition, % at 7.94 µM | hit rate 31% among 1,400 | AID 602230; in the data active = inhibition above about 16%;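 note: 0% = enzyme with probe and DMSO and 100% = no enzyme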
The depositor's hits bear a star; · = not tested or not shown; + = active, no number. Shown are actives, neighbours in structure and some others; about 0.85% of the full set was active somewhere.

SMILES | LANA DNA inh | ZTA counter | EBNA-1 inhibitor | Keap1 Nrf2 FP | E coli Lon inh | E coli Lon conf
COc1ccc(C(=O)Nc2ccc(S(=O)(=O)Nc3ncccn3)cc2)cc1OC | -1 | 6 | -4 | -5 | 21* | 9
O=C1Cc2cc(S(=O)(=O)N3CCN(c4cccc(Cl)c4)CC3)ccc2N1 | -1 | -4 | -9 | 1 | 52* | -6
CC(C)CNC(=O)NC(=O)COC(=O)c1cccc(NS(=O)(=O)c2ccc(F)c(F)c2)c1 | -3 | -5 | 17 | -6 | 8 | ·
Nc1scc2c(C(=O)N/N=C/c3ccc(Cl)cc3)nn(-c3ccccc3)c(=O)c12 | -1 | 4 | 7 | -2 | 15* | 17*
CC(C)[C@H](NC(=O)OCc1ccccc1)C(=O)NC(C=O)Cc1ccccc1 (some centres undefined) | 2 | -6 | -1 | 2 | 55* | 59*
CC1(CCC(=O)N2CCCC(N3CCN(c4ccc(F)cc4)CC3)C2)CC1 (centres undefined) | 0 | -13 | -5 | -6 | 13* | -7
O=C(NCCCNC(=O)c1cnccn1)c1cccc(Cl)c1 | 1 | -22 | -2 | 1 | -2 | ·
CCc1cc(C(=O)Nc2ccc(OC)nc2)sc1C | 20 | 8 | 5 | 8 | 50* | 5
O=C1C=C(NNC(=O)c2ccncc2)CC(c2ccccc2)C1 (centres undefined) | 25 | -15 | -21 | 10 | 68* | -59
Cc1ccc(CNC(=O)C2CCCN(S(=O)(=O)c3cccc4nonc34)C2)cc1 (centres undefined) | -4 | 2 | -16 | 1 | 2 | ·
O=Cc1cc(N=Nc2cccc(C(=O)O)c2)ccc1O | 4 | -16 | 3 | -10 | 15* | 24*
C=CCOn1c(=O)c(-c2cc3ccccc3o2)[n+]([O-])c2ccccc21 | 8 | -8 | -7 | -5 | 17* | -213
O=C1CCc2cc(S(=O)(=O)Nc3ccc(F)cc3)ccc2N1 | 1 | -31 | · | -1 | -10 | ·
CCN(CC(=O)Nc1ccccc1C(F)(F)F)C(=O)c1cc(-c2ccccc2)nn1-c1ccccc1 | · | 6 | -2 | · | -3 | ·
CCCCn1c(SCC(=O)Nc2cc(C)on2)nnc1-c1ccco1 | 1 | 6 | -3 | -4 | 14* | -3
O=C(NCCOC(=O)c1ccc(Cl)cc1)c1cccnc1 | 0 | -4 | 6 | -8 | 16* | -9
O=C(NNC(=O)C1CCN(C(=O)Nc2ccccc2)CC1)c1ccc([N+](=O)[O-])cc1 | 0 | -1 | · | -4 | 10 | ·
Nc1ccc(S(=O)(=O)Nc2nccs2)cc1N=Nc1ccccc1[N+](=O)[O-] | 3 | · | · | 7 | -4 | ·
O=C(NCCCN1CCCC1=O)c1ccc2c(=O)n(Cc3ccco3)c(=S)[nH]c2c1 | 0 | -15 | -18 | -6 | 18* | 8
N#CC1(C#N)C(c2ccccc2)OC23CCCCC2C1(C#N)C(=N)O3 (centres undefined) | 44 | 3 | 0 | 21* | 30* | 41*
C(=C\c1ccc2nncn2c1)/c1ccccc1 | · | · | · | · | -27 | ·
O=C(NC(CO)(CO)CO)[C@@H]1CCCN1S(=O)(=O)c1cccc2cccnc12 | -1 | -9 | 4 | -3 | 2 | ·
CN=C1SC(CC(=O)Nc2cccc(Cl)c2Cl)C(=O)N1C (centres undefined) | 2 | -3 | -8 | 3 | -5 | ·
Cc1ccc(S(=O)(=O)NNC(=O)Nc2cccc(C)c2C)c(C)c1 | -2 | -3 | 6 | -2 | 21* | 2
O=C(NC(=S)Nc1ccc2c(c1)OCCO2)c1ccccc1F | 0 | -9 | -7 | -2 | 36* | -3
SMILES | LANA DNA inh | ZTA counter | EBNA-1 inhibitor | Keap1 Nrf2 FP | E coli Lon inh | E coli Lon conf
Cc1cc2cc(C=C(C#N)C#N)c(Cl)nc2cc1C | 29 | 1 | -11 | 10 | 89* | 39*
CCOP(=O)(c1ccccc1)C(O)c1ccc([N+](=O)[O-])cc1 (centres undefined) | -2 | 8 | 4 | 5 | 0 | ·
COc1ccc(C2C(C(=O)O)c3ccccc3C(=O)N2C)cc1Br (centres undefined) | -2 | -10 | 5 | -5 | 19* | -458
O=C(CCCN1C(=O)/C(=C\c2ccccc2)SC1=S)Nc1ccc(O)cc1C(=O)O | -1 | 5 | -14 | -7 | -8 | ·
O=C(NCCN1CCOCC1)c1cccc2c1C(=O)c1ccc(N3CCCC3)cc1S2(=O)=O | -5 | · | · | -33 | -30 | ·
CC(C)C(=O)NNC(=O)c1csc(-c2cccs2)n1 | 1 | 9 | -2 | 3 | 25* | 6
O=C(N/N=C/c1sc(=O)[nH]c1-[n+]1ccccc1)c1ccccc1[O-] | 8 | 12 | -8 | 6 | 1 | ·
COc1cc2c3nnc(-c4ccccc4)c-3cn(Cc3ccc(F)cc3)c2cc1OC | -16 | -17 | -20 | 2 | -15 | ·
C[C@@H]1CN([C@H](C)CO)C(=O)CCCn2nncc2CO[C@H]1CN(C)Cc1cccc(C(=O)O)c1 | · | · | · | · | -6 | ·
COc1ccc(C(=O)CSc2ncn[nH]2)cc1OC | -1 | 12 | -4 | -4 | 21* | -10
Cc1cccc(N(C)S(=O)(=O)c2ccc3[nH]cc(C(=O)N4CCOCC4)c(=O)c3c2)c1 | -1 | -4 | -6 | -3 | -9 | ·
O=C(C[C@H]1C/C=C\CC[C@H](Cc2ccc(F)cc2)C(=O)O[C@H](c2ccccc2)CNC1=O)N[C@H](CO)Cc1ccccc1 | 0 | · | · | 3 | 2 | ·
Cc1ccc(CNC(=O)C(CC(C)C)OC(=O)c2ccco2)cc1 (centres undefined) | -1 | -2 | -9 | -2 | 6 | ·
Cc1cc(C)c2sc(NC(=O)c3ccc(N4C(=O)CCC4=O)cc3)nc2c1 | -1 | 20 | -1 | -3 | 0 | ·
Cc1cc(NC(=O)COC(=O)c2cc(S(=O)(=O)N3CCOCC3)ccc2N2CCCCC2)no1 | -2 | -15 | -16 | 0 | 54* | 9
COc1ccc(CCN2C(=O)CC(N3CCN(S(=O)(=O)c4ccccc4)CC3)C2=O)cc1 (centres undefined) | 0 | 3 | -3 | -2 | 12* | -8
COc1ccc(NC(=O)COC(=O)c2c(NC(C)=O)sc(C)c2C)cc1 | · | · | · | · | 8 | ·
O=C(COC(=O)Cc1ccc(Cl)cc1)NC1CCCC1 | -2 | -11 | · | 1 | 50* | -11
CCCCCOC(=O)Nc1ccc(S(=O)(=O)Nn2cnnc2)cc1 | 5 | -3 | 3 | -9 | 4 | ·
O=C(N/N=C/c1sc(=O)[nH]c1-[n+]1ccc2ccccc2c1)c1ccccc1[O-] | 5 | 5 | 6 | 2 | 134* | 48*
O=[n+]1c2c(n([O-])c3cc(F)c(N4CCCC4)cc31)CCCC2 | 39 | -11 | 9 | -18 | 114* | 111*
Nc1[nH]c(C(=O)c2ccccc2)c(-c2cccnc2)c1C(=O)NCCc1ccc(Cl)cc1Cl | · | · | · | · | + | -1
Cc1c(C2Nc3ccccc3NC3=C2C(=O)CC(C)(C)C3)cnn1C (centres undefined) | 6 | -2 | -7 | 0 | 144* | 2
CCOCCCNC(=O)C(NC(=O)c1ccccc1O)c1ccc(Cl)cc1 (centres undefined) | -1 | 5 | 7 | -6 | 18* | -19
O=C(Nc1cccc(S(=O)(=O)NC2=NCCCCC2)c1)c1cc(-c2ccncc2)nc2ccccc12 | 0 | -3 | -1 | -3 | -11 | ·

Source: PubChem BioAssay (several laboratories)
